D2 PAM-1 – positively modulates the human D2 dopamine receptor allosterically | P14416 | HEK293 T-REx D2, calcium flux, EC20 dopamine potentiation | potentiation, % at 10 µM | 340,000 compounds, 0.34% hits | AID 485347;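 active = potentiation over 3 SD above the plate norm, cut at about 30% in these data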; also: 0% is about no effect
Target sequence (P14416 whole entry, looked up): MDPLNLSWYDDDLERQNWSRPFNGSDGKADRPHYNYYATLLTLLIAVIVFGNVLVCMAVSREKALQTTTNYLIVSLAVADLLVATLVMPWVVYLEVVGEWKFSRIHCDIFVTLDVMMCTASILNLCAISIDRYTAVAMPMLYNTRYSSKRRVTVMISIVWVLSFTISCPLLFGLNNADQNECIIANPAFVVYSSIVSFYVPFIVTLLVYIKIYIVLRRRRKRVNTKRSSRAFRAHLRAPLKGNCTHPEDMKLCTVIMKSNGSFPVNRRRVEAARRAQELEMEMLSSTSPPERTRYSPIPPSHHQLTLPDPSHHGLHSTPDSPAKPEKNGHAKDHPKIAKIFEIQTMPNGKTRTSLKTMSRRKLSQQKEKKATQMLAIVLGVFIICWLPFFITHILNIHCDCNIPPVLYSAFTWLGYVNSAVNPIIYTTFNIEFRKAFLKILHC
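Calcium flux readout, no-wash dye, 1 read/s. Inducible HEK293 Trex D2 line, overnight 30 C. Compound alone 180 s (agonist flags), then EC20 dopamine, another 180 s to score potentiation.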
D2 ag-1 – agonists of human D2 dopamine receptor. HEK293 T-REx D2 cells, calcium flux agonist mode. activation, % at 2 µM. 340,000 compounds, 0.53% hits. AID 485358;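 active = activation over 3 SD above normal in the single-dose calcium agonist read, cut at about 30% in these data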; also: 0% is about no effect
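Calcium-flux readout, 1 cycle/sec over 180 s following compound pin transfer, in inducible HEK293 Trex D2 cells (force-coupled); dopamine controls included. Positive calcium responses during this window marked compounds as potential agonists.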
D2 antagonist – D2 dopamine receptor (human) antagonism | inhibition, % at 10 µM | 340,000 compounds, 2% hits | HEK293 TREx D2 cells, calcium flux, dopamine EC80 | AID 485344 | P14416; in the data active = inhibition above about 30%; inactive = below that, where a call was filed; also: 0% is about no effect
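In this primary screen, negative modulation is detected by tracking calcium flux after an EC80 dopamine challenge in inducible HEK293 T-REx D2 cells preexposed to test compound for 180 s.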
D2 ag-2 – human D2 receptor agonism in beta-arrestin assay; DiscoveRx PathHunter D2 beta-arrestin, luminescence, 90 min; 100% = 57 uM dopamine signal; activation, % (concentration not given with the values); 360,000 compounds, 0.084% hits; AID 624465; in the data active = activation above about 40%; inconclusive = between about 15% and that limit
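DiscoveRx PathHunter D2 beta-arrestin cells (2,100/well) attached overnight, then compound-stimulated 90 min at 37 C in HBSS/10 mM HEPES/0.1% Tween-20 buffer; beta-galactosidase complementation read by luminescence after 1 h at ambient temperature. Dopamine 57 uM final (EC100) as control.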
D2 PAM-2 – human D2 receptor positive allosteric modulation | P14416 | AID 624464 | DiscoveRx D2 beta-arrestin cells, luminescence, 90 min; 100% = 57 uM dopamine signal | 360,000 compounds, 0.23% hits | potentiation, % (test concentration not listed); in the data active = potentiation above about 50%; inconclusive = mostly about 30% to 49%
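D2 cells co-treated with compound plus 50 nM dopamine (EC20) for 90 min at 37 deg C to detect potentiation. Beta-arrestin recruitment was read as enzyme-fragment luminescence after 1 h at ambient temperature. Full response was set by 57 uM dopamine.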
The depositor's hits bear a star; ? = inconclusive; . = no result given. An excerpt weighted towards active compounds, which were near 2.4% of everything screened.

SMILES	D2 PAM-1	D2 ag-1	D2 antagonist	D2 ag-2	D2 PAM-2
Cc1ccc(C)c(NC(=O)c2ccc(CN3CC(=O)N4CCCCC4C3=O)cc2)c1 (configuration not stated)	-7	1	.	.	.
CC1CCN(CC[C@H]2CCCN2S(=O)(=O)c2cccc(O)c2)CC1	-21	0	34*	-5	-23
O=C(NCC1CCCO1)c1nnc(Cc2ccc(F)cc2)o1 (configuration not stated)	-3	1	39*	-4	-4
O=C(c1ccccc1Cl)N1CCCCC1CCN1CCCCC1 (configuration not stated)	-5	-1	.	.	.
CC1CC(C)CN(CCCNC(=O)C2CCCN(c3ncnc4c3nc3n4CCCCC3)C2)C1 (configuration not stated)	-15	-1	34*	2	-18
OC1(c2ccc(Br)cc2)CCN(Cc2cccc(Br)c2)CC1	-42	0	103*	1	-82
CCCCNC(=O)c1cc2c(C)cc(C)cc2[nH]1	-24	-2	34*	-2	-23
O=C(c1cc(S(=O)(=O)N2CCOCC2)ccc1Cl)N1CCN(c2ccccn2)CC1	-7	0	-3	3	1
N#Cc1ccccc1COC(=O)c1ccc2c(c1)OCCO2	-4	0	31*	4	-21
Cc1sc2nc(CSCC(=O)Nc3c(F)cccc3F)[nH]c(=O)c2c1C	4	0	2	-2	7
COc1ccccc1NC(=O)CN1C(=O)CC(c2ccc(C)c(C)c2)=Nc2ccccc21	10	0	.	.	.
CC(C)OP(=O)(c1ccc(N(C)C)cc1)C(O)c1ccncc1 (configuration not stated)	5	0	32*	-1	-2
COc1ccccc1NC(=O)NCc1ccc2c(c1)OCO2	-11	0	33*	.	.
CCOc1cc(Cl)c(NC(=O)CC)cc1OCC	-21	0	71*	-1	12
Cn1c(=O)c2c(ncn2CC(N)=O)n(C)c1=O	1	1	7	2	-14
OC1(c2ccc(F)cc2)CCN(Cc2cccnc2)CC1	-30	1	34*	-6	-15
COc1cccc(N2CCN(C(=O)c3cc4c(=O)n(Cc5cccs5)ccc4nc3C)CC2)c1	23	0	.	.	.
CCCN(CCC)CCCNC(=O)C1CCN(c2nc3ccc(CC)cc3s2)CC1	-14	3	.	.	.
CCn1nc(-c2ccccc2)c(-c2ccccc2)c(C(=O)OCCOC)c1=O	23	0	.	.	.
COC1=CC(=Cc2c(N)n3nc(CC(=O)N4CCCCC4)sc3nc2=O)C=C(OC)C1=O	7	70*	-2	-3	2
CCOP(=O)(OCC)C(Nc1cccc(C(F)(F)F)c1)c1ccc(C)cc1 (configuration not stated)	-17	37*	-10	-2	-9
Cn1cccc1CNCc1ccccc1Cl	-18	50*	2	-4	-10
O=C(Nc1nncs1)c1ccc(Br)c(S(=O)(=O)N2CCCC2)c1	-2	0	56*	-2	-3
O=C(c1cccc2ccccc12)C1CCCN(C(=O)CCc2cnccn2)C1 (configuration not stated)	0	1	0	3	-4
COc1ccc(NC(=O)CSc2nc3c(c(=O)n2-c2ccc(F)cc2)SCC3)c(OC)c1	3	0	38*	-4	-20
SMILES	D2 PAM-1	D2 ag-1	D2 antagonist	D2 ag-2	D2 PAM-2
COCC1CCN(C(=O)c2cc(COc3ccc(OC)c4ccccc34)on2)C1 (configuration not stated)	.	.	.	2	24
CC(=O)O/N=C/c1c(N2CCOCC2)n(C)c2ccccc12	.	.	.	13	62*
Cc1cc(NC(=O)CCC(=O)N(Cc2ccco2)C2(C(=O)NC3CCCC3)CCCCC2C)no1 (configuration not stated)	14	1	34*	3	-2
CCOC(=O)c1cccc(NC(=O)COc2ccc([N+](=O)[O-])cc2)c1	.	.	.	0	-17
COc1cccc(-n2c(=O)c3sccc3n(CC(=O)NC3CCCCC3)c2=O)c1	1	0	30*	-3	-6
O=C(C1CCN(S(=O)(=O)c2ccccc2)CC1)N1CCc2ccccc21	-12	98*	28	-2	-4
C/C(Cn1nnc([N+](=O)[O-])n1)=N\NC(=O)c1ccccc1	2	1	-7	7	59*
Cc1cc(C)cc(C(=O)Nc2ccc(-c3nc4ncccc4o3)cc2)c1	12	-1	.	.	.
Cc1ccc(NC(=O)CCC(=O)N/N=C/c2ccc(O)cc2)cc1	-14	0	-25	-4	-21
CCOC(=O)N1CCN(Cc2cccs2)CC1	1	38*	-7	?	11
COc1ccc(S(=O)(=O)N2CCN(C(=O)c3oc4ccccc4c3C)CC2)cc1	-6	1	-7	-1	-4
O=C(CN1C(=O)COc2ccc(S(=O)(=O)N3CCCC3)cc21)NCCc1ccc(Cl)cc1	-14	0	.	.	.
COc1ccc(COc2ccc(S(=O)(=O)N3CCCC3)cc2C(N)=O)cc1F	30*	1	-14	-4	-11
CCN(Cc1ccccc1)C(=O)Cn1c(=O)n(-c2ccc(Cl)cc2)c(=O)c2c(C)c(C(=O)N(C)C)sc21	6	1	.	.	.
Cc1sc2ncn(CC(=O)Nc3ccc(F)cc3F)c(=O)c2c1S(=O)(=O)N1CCC(C)CC1	-6	0	.	.	.
Cn1nc(C(F)(F)F)c(-c2ccccc2)c1NC(=O)c1ccco1	1	0	-8	-4	-17
O=C(/C=C/c1cn(CC(O)CN2CCCCCC2)c2ccccc12)c1ccc(Br)cc1 (configuration not stated)	-4	5	.	.	.
COc1cc(CN2CCN(c3cccc(C)c3C)CC2)cc(OC)c1O	-24	-1	42*	1	4
O=C(N/N=C/c1cn[nH]c1-c1ccccc1)c1ccco1	13	1	4	0	-4
Cc1cccc(Nc2nc(N)c([N+](=O)[O-])c(N3CCN(C)CC3)n2)c1	-30	-1	55*	-5	-35
Cc1cccc(C)c1OCc1n[nH]c(=S)n1-c1ccccc1	0	1	-11	9	-6
O=S(=O)(NCCc1ccccc1)c1ccc(N2CCCCS2(=O)=O)cc1	-3	2	.	.	.
CC(/C=N/NC(=O)c1cccc(F)c1)=C\c1ccccc1	-38	-1	33*	3	-18

Screening results deposited in PubChem BioAssay by National Center for Advancing Translational Sciences (NCATS).
